From PubChem BioAssay AID1159580 (chemical genetic matrix, 2015)
In all, about 5,500 compounds went through this assay and about 2,000 (36%) were called active. Another 18% or so got no clear call; they are omitted. No stated cut-off is given here; in the data, active means normalized growth mostly below about 0.91 (no sharp cut-off); inconclusive means no clear call, values can overlap the other calls; inactive means mostly above about 0.92. Some of the results follow.

Assay: chemical genetic growth profiling, strain panel (AID 1159580);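 further: tested at 20 µM; growth read once vehicle control cultures reached saturation at 30 °C; 1 = growth at the plate median or of vehicle wells; lower values mean less growth of the strain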
Details: S. cerevisiae deletion strains, growth OD

Measured: normalized growth

FC(F)(F)c1ccccc1-n1ccnc1
inactive: locus YAL021C, strain ccr4, hits give low values 0.971 | locus YAL026C, strain drs2, hits give low values 1.02 | locus YAL030W, strain snc1, hits give low values 1.01 | locus YAL040C, strain CLN3, hits give low values 1.01 | locus YBL061C, strain skt5, hits give low values 1.01 | locus YBR009C, strain hhf1, hits give low values 1.08 | locus YBR023C, strain chs3, hits give low values 1 | locus YBR171W, strain sec66, hits give low values 0.966 | locus YBR231C, strain swc5, hits give low values 1 | locus YBR279W, strain paf1, hits give low values 1 | locus YCL011C, strain gbp2, hits give low values 0.998 | locus YCL016C, strain dcc1, hits give low values 1.01 | locus YCL061C, strain MRC1 (second series), hits give low values 1 | locus YCL061C, strain MRC1, hits give low values 1 | locus YCL069W, strain vba3, hits give low values 0.999 | locus YCR088W, strain abp1, hits give low values 0.986 | locus YDL005C, strain med2, hits give low values 0.992 | locus YDL040C, strain nat1, hits give low values 1 | locus YDR001C, strain nth1, hits give low values 0.988 | locus YDR069C, strain doa4, hits give low values 0.999 | locus YDR137W, strain rgp1, hits give low values 0.949 | locus YDR159W, strain sac3, hits give low values 1.04 | locus YDR195W, strain ref2 1.03 | locus YDR297W, strain sur2, hits give low values 0.995 | locus YDR334W, strain swr1, hits give low values 0.963 | locus YDR335W, strain msn5, hits give low values 0.988 | locus YDR363W, strain ESC2, hits give low values 1.02 | locus YDR392W, strain spt3, hits give low values 0.993 | locus YEL003W, strain gim4, hits give low values 0.987 | locus YEL037C, strain rad23, hits give low values 1 | locus YEL061C, strain CIN8 (second series), hits give low values 0.995 | locus YER002W, strain NOP16, hits give low values 0.991 | locus YER015W, strain faa2, hits give low values 1 | locus YER016W, strain bim1, hits give low values 1.01 | locus YER111C, strain swi4, hits give low values 0.999 | locus YER155C, strain BEM2 (second series), hits give low values 1.04 | locus YFR010W, strain ubp6, hits give low values 1 | locus YGL167C, strain pmr1, hits give low values 1.01 | locus YGL173C, strain kem1, hits give low values 1.01 | locus YGL227W, strain vid30, hits give low values 1.02 | locus YGL240W, strain doc1, hits give low values 1.06 | locus YGL253W, strain hxk2, hits give low values 1 | locus YHR013C, strain ard1, hits give low values 0.998 | locus YHR027C, strain rpn1, hits give low values 0.99 | locus YHR030C, strain SLT2, hits give low values 0.993 | locus YHR079C, strain IRE1, hits give low values 1.01 | locus YHR142W, strain chs7, hits give low values 0.935 | locus YJL092W, strain hpr5, hits give low values 0.975 | locus YJL095W, strain BCK1 (second series), hits give low values 0.994 | locus YJL095W, strain BCK1, hits give low values 1 | locus YJL115W, strain asf1, hits give low values 0.983 | locus YJL129C, strain trk1, hits give low values 0.974 | locus YJL154C, strain vps35, hits give low values 1 | locus YJL164C, strain tpk1, hits give low values 0.978 | locus YJL166W, strain qcr8, hits give low values 1.01 | locus YJL187C, strain SWE1, hits give low values 1 | locus YJR066W, strain TOR1, hits give low values 0.936 | locus YKL160W, strain elf1, hits give low values 0.971 | locus YKR026C, strain gcn3, hits give low values 0.993 | locus YKR091W, strain srl3, hits give low values 1 | locus YLL001W, strain dnm1, hits give low values 1 | locus YLL026W, hits give low values 1 | locus YLL041C, strain sdh2, hits give low values 0.994 | locus YLR027C, strain aat2, hits give low values 0.99 | locus YLR113W, strain HOG1, hits give low values 1.05 | locus YLR221C, strain rsa3, hits give low values 0.985 | locus YLR258W, strain gsy2, hits give low values 1.03 | locus YLR262C, strain YPT6 (second series), hits give low values 0.923 | locus YLR320W, strain mms22, hits give low values 1 | locus YLR342W, strain FKS1, hits give low values 1 | locus YLR357W, strain rsc2, hits give low values 1.02 | locus YLR370C, strain arc18, hits give low values 1 | locus YLR384C, strain iki3, hits give low values 0.995 | locus YML120C, strain ndi1, hits give low values 0.979 | locus YMR058W, strain fet3, hits give low values 0.98 | locus YMR125W, strain sto1, hits give low values 1.02 | locus YMR129W, hits give low values 0.992 | locus YMR205C, strain PFK2, hits give low values 1.09 | locus YMR231W, strain pep5, hits give low values 1.02 | locus YMR307W, strain GAS1, hits give low values 1.02 | locus YNL071W, strain lat1, hits give low values 0.992 | locus YNL175C, strain NOP13, hits give low values 0.976 | locus YNL183C, strain NPR1, hits give low values 0.925 | locus YNL197C, strain WHI3, hits give low values 0.977 | locus YNL209W, strain ssb2, hits give low values 1 | locus YNL224C, strain SQS1, hits give low values 0.995 | locus YNL248C, strain rpa49, hits give low values 0.936 | locus YNL322C, strain KRE1 (second series), hits give low values 1.01 | locus YNL322C, strain KRE1, hits give low values 0.996 | locus YNR049C, strain mso1, hits give low values 0.995 | locus YOR001W, strain rrp6, hits give low values 0.949 | locus YOR070C, strain gyp1, hits give low values 1 | locus YOR080W, strain dia2, hits give low values 1 | locus YOR083W, strain WHI5 (second series), hits give low values 0.948 | locus YOR083W, strain WHI5, hits give low values 0.944 | locus YOR106W, strain vam3, hits give low values 0.951 | locus YOR231W, strain MKK1, hits give low values 0.981 | locus YOR265W, strain rbl2, hits give low values 0.991 | locus YOR270C, strain vph1, hits give low values 0.946 | locus YOR290C, strain snf2, hits give low values 0.939 | locus YPL051W, strain arl3, hits give low values 0.98 | locus YPL078C, strain atp4, hits give low values 0.931 | locus YPL106C, strain sse1, hits give low values 1.02 | locus YPL240C, strain hsp82, hits give low values 0.975 | locus YPL241C, strain CIN2, hits give low values 0.998 | locus YPL256C, strain CLN2, hits give low values 1.03
